hcDAF-12 act: activators of H. contortus DAF-12 nuclear receptor; HEK293 hcDAF-12 lit1-tk-luc reporter, luminescence; 0% DMSO, 100% Δ7-dafachronic acid; hit rate 1.4% among 370,000; activation, % at 6.8 µM;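 active = activation above the mean of all tested compounds plus 3 SD, cut at about 5.5% in these data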;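 note: 100% = response to 3 µM Δ7-dafachronic acid high control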
ssDAF12 agonist: S. stercoralis DAF-12 activation, primary screen; HEK293 ssDAF-12/GRIP1 lit1-tk-luc reporter, luminescence; % of 3 µM dafachronic acid response; activation, % at 6.8 µM; hit rate 1% among 370,000;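 active = activation above the mean over all tested compounds plus 3 SD, cut at about 0.9% in these data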;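 note: 0% = DMSO-only wells and 100% = 3 µM delta7-dafachronic acid wells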
Wee1 degr inh: blocks degradation of human Wee1 kinase. P30291. HeLa Luc-Wee1K328M stability, luciferase luminescence; 100% = proteasome inhibitor MG132 effect. reporter increase, % at 5 µM. hit rate 1.2% among 220,000. AID 1321;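 active = activation above the mean of all tested compounds plus 3 SD, set per screening run, cut at about 8.8% in these data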;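 note: cells exposed to compound for 20 h before luminescence read; 0% = DMSO alone and 100% = MG132 at 30 µM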
Target sequence (P30291 whole entry K328M): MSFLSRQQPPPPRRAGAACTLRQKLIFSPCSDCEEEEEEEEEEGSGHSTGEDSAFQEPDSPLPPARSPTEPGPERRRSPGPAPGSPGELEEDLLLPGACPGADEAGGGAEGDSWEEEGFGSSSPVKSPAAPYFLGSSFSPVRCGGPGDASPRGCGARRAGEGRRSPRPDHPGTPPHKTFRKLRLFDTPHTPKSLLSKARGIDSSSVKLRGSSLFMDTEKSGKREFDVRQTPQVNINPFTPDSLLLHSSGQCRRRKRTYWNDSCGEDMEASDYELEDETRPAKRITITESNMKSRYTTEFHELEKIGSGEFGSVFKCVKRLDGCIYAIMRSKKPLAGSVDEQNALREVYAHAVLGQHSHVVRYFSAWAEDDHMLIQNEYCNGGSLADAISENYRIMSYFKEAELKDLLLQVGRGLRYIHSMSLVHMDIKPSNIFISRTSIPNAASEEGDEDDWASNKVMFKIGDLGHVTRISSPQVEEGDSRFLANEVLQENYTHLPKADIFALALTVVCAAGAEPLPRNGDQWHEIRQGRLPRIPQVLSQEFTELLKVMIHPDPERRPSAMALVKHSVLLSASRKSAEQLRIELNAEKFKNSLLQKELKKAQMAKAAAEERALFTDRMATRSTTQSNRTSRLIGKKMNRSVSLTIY
hgDAF-12 ag: agonists of H. glycines DAF-12 nuclear receptor; HEK293 GAL4-hgDAF12 UAS-luciferase reporter, agonist luminescence; normalized to butyrate control; activation, % at 6.8 µM; hit rate 1.8% among 370,000;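 active = activation above a cutoff set at the mean of all screened compounds plus 3 SD, cut at about 10% in these data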;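 note: 0% = DMSO wells and 100% = sodium butyrate wells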
DAX1 inh-1: blocks DAX1 repression of SF-1 activated StAR promoter; inhibition, % at 6.8 µM; hit rate 1.1% among 370,000; HEK293T StAR-luciferase reporter, SF-1/DAX-1 repression relief;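 active = inhibition above the mean over all tested compounds plus 3 SD, cut at about 3.6% in these data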;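 note: 0% = DAX-1 cells with DMSO and 100% = cells lacking DAX-1 with DMSO; higher inhibition means more luminescence from relief of DAX-1 repression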
DAX1 inh-2: inhibitors of human orphan nuclear receptor DAX1 (NR0B1); inhibition, % at 6.75 µM; HEK293 Gal4-DAX1 luciferase reporter, luminescence; AID 504766; P51843; hit rate 0.99% among 340,000;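 active = inhibition above the mean over all tested compounds plus 3 SD, cut at about 4.2% in these data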;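 note: 0% = DAX1-transfected cells with DMSO and 100% = empty-vector control cells with DMSO; inhibition shows as a rise in luminescence from relieved DAX1 repression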
* hit, by the source's call; x = no result given. Most compounds without a hit are left out; they make up all but 4.6% or so of the library.

SMILES | hcDAF-12 act | ssDAF12 agonist | Wee1 degr inh | hgDAF-12 ag | DAX1 inh-1 | DAX1 inh-2
CCOc1ccccc1N(CC(=O)Nc1ccccc1F)S(=O)(=O)c1ccccc1 | 4 | 0 | x | 10* | 1 | 1
COC(OC)c1ccnc(-c2ccc(OC(=O)c3ccc(F)cc3)cc2)n1 | -1 | -1 | 3 | -2 | 1 | -1
c1cc(-c2noc(-c3ccc4c(c3)OCO4)n2)ccn1 | x | x | 3 | x | x | x
Cc1cccc(C(=O)NCC(=O)NCC2COc3ccccc3O2)c1 (centres undefined) | -2 | -1 | x | 0 | 1 | 1
C[C@H]1[C@@H](OC(=O)NCc2cccnc2)CC[C@@]23CCCN2C(=O)CCC[C@@H]13 | 0 | -1 | x | 0 | x | x
COCc1c(C(=O)N2CCc3ccccc32)oc2ccccc12 | 0 | -1 | x | 2 | 0 | 1
C(=N\Nc1nc(N2CCCCC2)nc(N2CCCCC2)n1)/c1c[nH]c2ccccc12 | 4 | 1.1* | -2 | 2 | -1 | -1
O=S(=O)(NCc1ccc(Cl)cc1)c1ccc(Br)cc1C1CC[C@@H](O)C1 (some centres undefined) | 1 | -1 | x | -1 | 0 | x
Cc1ccnc(NC(=O)CCC(=O)c2cccs2)c1 | 2 | -1 | x | 1 | 4.0* | -5
O=C(CN1CCCCCC1)Nc1ccc(S(=O)(=O)N2CCOCC2)cc1 | 1 | -1 | 9.6* | 0 | 0 | 1
C(=Cc1cccnc1)c1ccncc1 | -2 | -1 | x | 4 | 0 | -1
Cc1ccc(NC(=O)CN2CCC(NC(=O)c3cccc(F)c3)CC2)cc1C | -1 | -2 | x | -2 | 0 | 4
COC(=O)/C=C1\OCc2ccc(C)cc21 | 0 | -1 | x | 2 | -1 | x
CCOC(=O)[C@]12CCC=C1N(Cc1ccco1)C(=O)[C@H](CC(=O)NCCCCc1ccccc1)C2 | -1 | -1 | x | 2 | -1 | x
CCn1cc(C(=O)NCCCN2CCN(C)CC2)c(=O)c2cc(S(=O)(=O)N3CCc4ccccc4C3)ccc21 | 1 | 1.5* | -1 | -2 | 0 | 3
COc1ccccc1Oc1nc2ccccn2c(=O)c1/C=C(\C#N)C(=O)Nc1c(C)n(C)n(-c2ccccc2)c1=O | 2 | 0 | -1 | 0 | 0 | 4.8*
CN1CCCN(C(=O)CNC(=O)c2ccc(Cl)cc2Cl)CC1 | 1 | -1 | x | 3 | 0 | 2
C=C(C)CNC(=O)c1ccc2nc(Cc3ccc(OC)cc3)oc2c1 | 3 | -1 | x | 13* | 1 | 6.3*
CCOc1ncccc1C(=O)OCC(=O)c1ccccc1Br | -2 | 1.2* | 0 | -1 | 0 | 2
CCN(CC)S(=O)(=O)c1ccc(N2CCCCC2)c(NC(=O)/C(C#N)=C/c2ccc(OC)cc2)c1 | 6.3* | -1 | -1 | 0 | 0 | -1
Cc1ccc(NS(=O)(=O)N2CCCCC2)cc1 | 0 | -1 | x | 0 | 1 | 1
CC(C)CC(=O)Nc1ccc([N+](=O)[O-])cc1Cl | -1 | -1 | -3 | 1 | 1 | 4.3*
Clc1cccc(Nc2nc(-c3ccncc3)nc3ccccc23)c1 | -2 | -2 | 2 | -3 | -1 | 0
O=C1NN=C2CCCCCC12 (centres undefined) | -2 | -1 | x | 2 | -1 | -1
COc1ccc(OC)c(CNC(=O)CCN2C(=O)COc3ccccc32)c1 | 0 | -1 | 0 | 1 | 0 | -1
SMILES | hcDAF-12 act | ssDAF12 agonist | Wee1 degr inh | hgDAF-12 ag | DAX1 inh-1 | DAX1 inh-2
CCS(=O)(=O)N1CCN(Cc2ccccc2OC)CC1 | 1 | 1.2* | 0 | -1 | 1 | 0
Cc1ccc2nc3n(c(=O)c2c1)-c1cc2ccccc2cc1C(=O)NC3Cc1ccccc1 (centres undefined) | 0 | -1 | x | 2 | 3.9* | 0
COc1ccc(Nc2oc(-c3ccccc3)nc2C#N)cc1 | 1 | -2 | 2 | 10* | 0 | -1
CCc1ccccc1-c1cc(C(=O)OC)c2n(c1=O)CCC2 | 0 | -1 | x | -3 | 0 | x
C=CCN(CC#CC1=CCCCC1)CC1CC1 | -1 | -1 | x | -2 | 0 | x
COc1ccc(C2C=C(C)Nc3ncnn32)cc1 (centres undefined) | 0 | -1 | x | 3 | 2 | 4.6*
O=C(N/N=C/c1ccccc1Cl)c1ccc(F)cc1 | 3 | -2 | 5 | 13* | 2 | 2
COc1ccc(-c2nc(N=Nc3ccc(O)cc3)n[nH]2)cc1 | -2 | -1 | 5 | 6 | 0 | -1
O=C1c2ccccc2NC(c2ccccc2Cl)N1N=C1CCCCCC1 (centres undefined) | 3 | 0 | 6 | 10* | 2 | 1
CC(C)NC(=O)c1ccc(NC(=O)CC2SC(N3CCCCC3)=NC2=O)cc1 (centres undefined) | 2 | 1.7* | x | -4 | -1 | 1
CN(CC(=O)Nc1ccc(N2CCOCC2)cc1)C(=O)CC(c1ccccc1)c1ccccc1 | 3 | 0 | 10* | -4 | -2 | 0
CCCCOC(=O)c1ccc(NC(=S)N2CCN(c3ncc4c(=O)c(C(=O)O)cn(CC)c4n3)CC2)cc1 | -2 | -1 | 2 | -3 | 0 | 4.3*
COC(=O)[C@H](CC(C)C)NC(=O)/C=C/[C@H]1O[C@@H](n2ccc(=O)[nH]c2=O)[C@H](O)[C@@H]1O | 1 | -1 | x | 1 | -1 | x
Nc1c(Cl)ncnc1N/N=C/c1ccccn1 | -3 | -1 | -2 | -4 | -3 | x
Cn1c(SCC(=O)NCc2ccccc2)ncc(C(=O)Nc2ccccc2)c1=O | 4 | 1.0* | x | 0 | 2 | 0
COc1ccc(C(=O)Nc2ccc(N3CCN(C)CC3)cc2)cc1OC | 3 | -1 | x | 6 | 1 | 3
CCc1nc2c(OCCOc3ccc(F)cc3)cccn2c1N(C)C(=O)C(C)C | -1 | -2 | x | 1 | 0 | x
COc1ccc(OCC(=O)NNC(=O)c2ccc3c(=O)n4c(nc3c2)CCC4)cc1 | 1 | -1 | x | 0 | 0 | 0
CCCC(=O)Nc1c(C(=O)OCC)[nH]c2ccccc12 | 4 | 0 | 1 | 4 | 1 | 2
Cc1ccccc1-c1nc2cc(Cl)ccc2o1 | 2 | 0 | -2 | 2 | 0 | 0

Bioassay records as filed in PubChem.
